Screening data as filed in PubChem.
A selection: hits, their analogues and other compounds. The true share with any hit is near 2.2%.
PLC-beta3 inh: blocks human PLC-beta3 enzyme activity; Purified PLC-beta3, fluorogenic substrate, fluorescence; AID 720704; 370,000 tested, 0.18% active; inhibition, % at 12.2 µM; Q01970; in the data active = inhibition above about 11%;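 note: 0% = median of compound wells on plate and 100% = full blocker control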
NPR1 activator: GC-A (human) enzyme activation; P16066; HEK293 GC-A cells, cGMP TR-FRET, EC30 ANP; 0% at EC30 ANP, 100% saturating ANP; activation, % at 10 µM; 370,000 tested, 0.14% active; in the data active = activation above about 40%
NPR2 activator: GC-B (human) receptor activation; P20594; HEK293-GC-B cells, CNP EC30, cGMP TR-FRET; 0% at EC30 CNP, 100% saturating CNP; activation, % at 10 µM; 370,000 tested, 0.11% active;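 active = activation at 10 µM reaching about 35% in either raw or pattern-adjusted values, limit read from the data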
PLC-gamma1 inh: PLC-gamma1 (human) inhibition, primary screen | AID 720700 | 370,000 tested, 0.84% active | inhibition, % at 12.2 µM | purified PLC-gamma1, fluorogenic substrate, fluorescence; in the data active = inhibition above about 9.5%
Rce1 inh: yeast Ras-converting enzyme inhibition. 290,000 tested, 0.27% active. yeast membranes, quenched prenylated peptide cleavage fluorescence. calls only;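 active = fall in fluorescence gain of 50% or more versus controls, with final raw signal at or below 3038400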;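 note: plate controls were neutral control wells for no effect and wells lacking membranes for full effect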
Target sequence (Q03530 whole entry, looked up): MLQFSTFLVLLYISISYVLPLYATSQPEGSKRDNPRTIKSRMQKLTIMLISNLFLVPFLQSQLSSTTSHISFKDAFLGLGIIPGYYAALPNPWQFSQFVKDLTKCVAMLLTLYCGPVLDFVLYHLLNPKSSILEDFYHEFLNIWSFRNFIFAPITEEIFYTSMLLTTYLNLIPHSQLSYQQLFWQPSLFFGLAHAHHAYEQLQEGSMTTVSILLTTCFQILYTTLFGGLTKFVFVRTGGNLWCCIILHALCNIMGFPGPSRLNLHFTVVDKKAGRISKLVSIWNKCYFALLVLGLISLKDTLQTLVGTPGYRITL
PfM18AAP inh-1: blocks P. falciparum M18 aspartyl aminopeptidase; 290,000 tested, 1.2% active; recombinant PfM18AAP, H-Glu-NHMec fluorogenic cleavage; inhibition, % at 7.35 µM;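 active = inhibition above the campaign mean inhibition over all tested compounds plus 3 SD, cut at about 28% in these data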;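 note: 0% = plate median of test compound wells and 100% = 2 mM ZnCl2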
PfM18AAP inh-2: PfM18AAP inhibition, confirmation. shares compounds with PfM18AAP inh-1. recombinant PfM18AAP, H-Glu-NHMec fluorogenic cleavage. inhibition, % at 7.35 µM. 2,400 tested, 28% active;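 active = mean inhibition over replicate wells above the hit cutoff set for the earlier primary screen, cut at about 29% in these data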;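 note: 0% = median of test compound wells and 100% = 2 mM ZnCl2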
CTSL1 confirm: Cathepsin L (human) inhibition, confirmation. shares compounds with PfM18AAP inh-1. purified cathepsin L1, Z-Leu-Arg-MCA fluorescence. inhibition, % at 5.96 µM. 2,400 tested, under 10 active. AID 2178;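 active = average inhibition across replicates above the hit cutoff set in the earlier primary screen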;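 note: 0% = median of test compound wells and 100% = Z-Phe-Ala-diazomethylketone 1 µM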
Active calls of the source: *; i = inactive; . = no result given.

SMILES | PLC-beta3 inh | NPR1 activator | NPR2 activator | PLC-gamma1 inh | Rce1 inh | PfM18AAP inh-1 | PfM18AAP inh-2 | CTSL1 confirm
CCCCNS(=O)(=O)CC1NCc2cc(F)ccc21 (stereo not drawn) | -5 | 3 | -2 | -5 | . | . | . | .
N#CCC(=O)NN=C1CCCCCCCCCCC1 | 2 | -3 | -2 | 5 | i | 54* | -22 | 2
CCc1nnn2c1Cn1c3ccccc3c(=O)n1[C@@H](C(C)C)C2 | -14 | -1 | -4 | -9 | . | . | . | .
COc1ccc(S(=O)(=O)Oc2ccc(C(=S)N3CCOCC3)cc2OC)cc1 | -12 | 3 | -1 | 5 | i | 2 | . | .
O=C(NNc1ccc([N+](=O)[O-])cc1[N+](=O)[O-])c1ccco1 | . | . | . | . | i | 15 | . | .
CCNc1nc2c(c(=O)n(C)c(=O)n2C)n1Cc1ccc(Cl)cc1 | -1 | 28 | 27 | 0 | i | 3 | . | .
S=c1[nH]nc(-c2cc(-c3ccccc3)n[nH]2)n1N=Cc1cccc(Oc2ccccc2)c1 | 0 | -9 | -7 | -4 | . | . | . | .
CCCCC(=O)NNC(=S)NC(=O)c1ccc([N+](=O)[O-])cc1 | -4 | 6 | 3 | 0 | i | 39* | -25 | -2
COc1cc(C(=O)NN=C2c3ccccc3-c3ccccc32)cc(OC)c1OC | -17 | -7 | 3 | -12 | . | . | . | .
Cc1cc(C)c(-c2cc(C(=O)Nc3c(C)n(C)n(-c4ccccc4)c3=O)[nH]n2)c(O)c1 | 3 | 1 | 2 | 0 | i | 41* | -17 | 4
O=C(OC12CCCN(C1)/C(=C/c1ccccc1)C2)c1ccc(Cl)cc1 (stereo not drawn) | -1 | 0 | 5 | 0 | . | . | . | .
CC1CCC(C(C)C)C(OCC(O)CN2CCCC(C)C2)C1 (stereo not drawn) | -2 | 2 | -3 | 3 | i | -1 | . | .
Cc1ccc(S(=O)(=O)N2C(=O)CCC2C(=O)Nn2cnnc2)cc1 (stereo not drawn) | 2 | 6 | 6 | -3 | i | 66* | 32* | -3
CSc1ccc(C(=S)N2CCN(C(c3ccccc3)c3ccccc3)CC2)cc1 | -1 | 1 | 3 | 1 | i | 41* | -5 | -1
CCC[C@H]1[C@@H](OC(=O)NC2CCC2)CC[C@@]23CCCN2C(=O)CCC[C@@H]13 | -2 | -11 | -10 | -1 | . | . | . | .
O=S(=O)(NNc1nccc(C(F)(F)F)n1)c1cccc(Cl)c1Cl | -5 | 0 | 6 | 0 | i | 56* | 14 | 6
C/C=C/C(=O)N1CCc2cc(S(=O)(=O)N(C)Cc3ccco3)ccc21 | 3 | -5 | 2 | 4 | . | . | . | .
O=C(Nc1ccc(NC(=O)c2ccccc2Cl)cc1)c1cccnc1 | -4 | 0 | 3 | 1 | i | 2 | . | .
CC(C)NC(=O)Nc1n[nH]c(Nc2ccc(Cl)cc2)n1 | -3 | 4 | -11 | 2 | i | 40* | 9 | -3
Cc1cc(C)c2sc(N(CCCN(C)C)C(=O)c3ccc(S(=O)(=O)N(C)Cc4ccccc4)cc3)nc2c1 | -7 | -14 | -9 | 4 | i | . | . | .
CCN(CCCNC(=O)C1CCC(=O)N1Cc1ccc(C)cc1)c1cccc(C)c1 (stereo not drawn) | -2 | -6 | -1 | -4 | i | 54* | -17 | 4
Oc1ccc(C(=S)N2CCCC2)cc1 | -3 | -1 | -1 | 3 | i | 33* | -18 | -1
CC(C)(C)C(=O)NC1CCCCN(Cc2cccc(C(F)(F)F)c2)C1=O (stereo not drawn) | 5 | 3 | 6 | 1 | . | . | . | .
Cc1onc(-c2c(Cl)cccc2Cl)c1C(=O)Nn1cnnc1 | 0 | -2 | 7 | 0 | i | 45* | 37* | 2
CCCCn1c(SCC(=O)c2ccc(O)c(O)c2)nc2ccsc2c1=O | . | . | . | . | i | 37* | 28 | 4
CN1/C(=C\C(=O)CSc2cccc[n+]2[O-])C(C)(C)c2ccccc21 | -31 | -1 | 2 | -21 | i | 49* | -42 | -4
O=c1oc2ccccc2c2oc3cc(O)c(O)cc3c12 | i | 14 | -2 | i | i | 68* | 74* | 3
